Screens deposited in PubChem BioAssay by several laboratories.
MCL1 BIM primary – inhibitors of human MCL1 binding to BIM-BH3 peptide; Q07820; AID 2057; GST-MCL1 / FITC-Bim-BH3 fluorescence polarization; hit rate 0.68% among 320,000; inhibition, % at 10.9 µM;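 active = inhibition above the mean inhibition of all tested compounds plus 3 SD, set per campaign, cut at about 40% in these data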;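 note: higher means more loss of mP so more displacement of Bim peptide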
Target sequence (Q07820 whole entry, looked up): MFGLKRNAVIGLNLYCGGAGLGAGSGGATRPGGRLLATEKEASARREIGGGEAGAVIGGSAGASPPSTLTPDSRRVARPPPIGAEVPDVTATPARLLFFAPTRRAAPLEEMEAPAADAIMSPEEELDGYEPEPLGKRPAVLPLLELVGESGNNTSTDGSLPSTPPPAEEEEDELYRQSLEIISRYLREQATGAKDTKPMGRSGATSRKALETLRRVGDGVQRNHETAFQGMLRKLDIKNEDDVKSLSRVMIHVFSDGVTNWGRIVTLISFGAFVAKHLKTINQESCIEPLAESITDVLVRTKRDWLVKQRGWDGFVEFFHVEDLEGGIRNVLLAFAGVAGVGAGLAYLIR
Bim-Mcl-1 – inhibitors of Bim-Mcl-1 interaction, human. Q07820. Bead-based flow cytometry, Bim peptide-Mcl-1 binding. inhibition, % at 10 µM. hit rate 0.1% among 190,000; in the data active = inhibition above about 40%
Mcl1 Noxa PPI – disrupts binding of human Mcl-1 to Noxa peptide; inhibition, % at 21.7 µM; hit rate 1.5% among 220,000; TR-FRET Mcl-1/Noxa peptide binding, 2 h;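 active = compounds that cut the protein-peptide binding signal by more than 50% relative to plate controls in a single-dose test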;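 note: His-tagged Mcl-1 with rhodamine Noxa BH3 peptide and terbium anti-His antibody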
Mcl1-Bid inh – Mcl-1/Bid interaction inhibition | Q07820 | TR-FRET Mcl-1/Bid-Dy647 peptide binding, 1536-well | inhibition, % at 21.7 µM | hit rate 0.97% among 220,000;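 active = compounds that cut the binding signal by more than half at the single screening dose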;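 note: His-tagged Mcl-1 with europium anti-His antibody binding Bid BH3 peptide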
Large screens that a line does not name were inactive. Rows were chosen to be rich in hits. Some 2% of all compounds tested hit in one or more screens of this group.

O=S(=O)(NCC(c1ccco1)N1CCN(c2ccccc2F)CC1)c1ccc2c(c1)OCCO2 (stereo unspecified)	none
COc1ccccc1CC1(C)NC(=O)N(CC(=O)N2CCc3ccccc3C2)C1=O (stereo unspecified)	Mcl1-Bid inh 57
Cc1cc(C)c(C)c(OCCCn2ccnc2)c1	none
CCOC(=O)c1cc2occc2n1CC(=O)NC1CCCCC1C (stereo unspecified)	Mcl1-Bid inh 99
Nc1c2c(nc3ccccc13)CCCC2	Mcl1 Noxa PPI 51
CCOC(=O)c1c(NC(C)=O)sc2c(O)cccc12	none
COc1cccc(-c2csc(N3CCN(C(=S)Nc4cccc(Cl)c4)CC3)n2)c1	Mcl1-Bid inh 89
CCCN(CC(=O)Nc1ccccc1C)C(=O)c1ccc(NC2CC2)c([N+](=O)[O-])c1	none (no result: Bim-Mcl-1, Mcl1 Noxa PPI, Mcl1-Bid inh)
O=C(Nc1cccc(/C=C/c2nc3ccccc3c(=O)[nH]2)c1)c1ccccc1Cl	none (no result: Bim-Mcl-1)
O=C(O)C/C(=C\c1cccc(NC(=O)c2ccccc2Cl)c1)c1nc2ccccc2s1	Mcl1 Noxa PPI 65 (no result: Bim-Mcl-1)
Cc1ccc(-c2nc(Nc3ccc(N4CCOCC4)cc3)c3ccccc3n2)cc1	Mcl1 Noxa PPI 64 (no result: Bim-Mcl-1)
COc1ccc(C(=S)N2CCCCCC2)cc1	Bim-Mcl-1 41.0
CC1CN(C(=O)Nc2ccc(F)cc2F)CC(C)O1 (stereo unspecified)	none (no result: Bim-Mcl-1, Mcl1 Noxa PPI, Mcl1-Bid inh)
CC1(C)CC(=O)C(C(c2cccnc2)C2C(=O)CC(C)(C)CC2=O)C(=O)C1	Mcl1-Bid inh 69
COc1ccc(N/C=C2\C(=O)CCc3c2oc2cc(Cl)c(O)c(Cl)c32)cc1	Mcl1 Noxa PPI 74, Mcl1-Bid inh 86 (no result: Bim-Mcl-1)
COC(=O)c1ccc2c(=O)n(CCCCCC(=O)NCc3ccc4c(c3)OCO4)c(=O)[nH]c2c1	Mcl1-Bid inh 56
Cc1ccc(C)c(-n2c(-c3cccnc3)n[nH]c2=S)c1	none
CCc1cc(=O)oc2cc3occ(-c4ccc(OC)c(F)c4)c3cc12	Mcl1-Bid inh 66.8
CC1(O)C(=O)C=C2C=C(C3CC3)OC=C2C1=O (stereo unspecified)	none (no result: Bim-Mcl-1, Mcl1 Noxa PPI, Mcl1-Bid inh)
CCCCNS(=O)(=O)c1ccc(NC(=O)C(Sc2ccccc2)c2ccccc2)cc1 (stereo unspecified)	none
Cc1cc2nc3ccc(=[N+](C)C)cc-3sc2cc1N	Mcl1 Noxa PPI 51.4 (no result: MCL1 BIM primary, Bim-Mcl-1)
Nc1nnc(SCC(=O)N2CCN(c3ccccc3)CC2)n1-c1ccccc1	Mcl1-Bid inh 97
O=C(CSc1nc2ccccc2n1CCc1ccccc1)c1ccc(O)c(O)c1	Mcl1 Noxa PPI 101.9, Mcl1-Bid inh 52.5 (no result: MCL1 BIM primary)
Cc1c(N/C=C(\Cl)C(=O)C(F)(F)F)c(=O)n(-c2ccccc2)n1C	none
Cc1cc(C(=O)O)ccc1-c1ccc(/C=C2\NC(=O)N(Cc3ccccc3Cl)C2=O)o1	Mcl1 Noxa PPI 61
Cc1ccc2[nH]c(C)c(/C=N/Nc3nc4ccccc4s3)c2c1	none
Cc1cc(C(=O)COC(=O)CCc2nc3ccccc3s2)c(C)n1C	Mcl1 Noxa PPI 59
CC(Oc1ccc2c3c(c(=O)oc2c1)CCC3)C(=O)NCCCn1ccnc1 (stereo unspecified)	none (no result: Bim-Mcl-1, Mcl1 Noxa PPI, Mcl1-Bid inh)
Cc1csc(SCC(=O)NC(C)C2CC3CCC2C3)n1 (stereo unspecified)	none (no result: Bim-Mcl-1, Mcl1 Noxa PPI, Mcl1-Bid inh)
Cc1cccc2nc(CSc3nc4ccc([N+](=O)[O-])cc4[nH]3)c(Br)n12	Mcl1 Noxa PPI 60
Oc1ccc(Cl)cc1N=Cc1sc2ccccc2c1Cl	none
CCC(C)c1ccc(S(=O)(=O)N2CCN(c3ccccn3)CC2)cc1 (stereo unspecified)	none (no result: Bim-Mcl-1, Mcl1 Noxa PPI, Mcl1-Bid inh)
CN(c1ccccc1)c1ccc(/C=C(\CCC(=O)O)c2nc3ccccc3s2)cc1[N+](=O)[O-]	Mcl1 Noxa PPI 100
COc1ccc2oc(=O)c(/C(N)=N/NC(=O)c3ccncc3)cc2c1	none (no result: Bim-Mcl-1, Mcl1 Noxa PPI, Mcl1-Bid inh)
CCOc1cc(/C=C(\CC(=O)O)c2nc3ccccc3s2)ccc1OC	none
CCCCn1c(=O)nc2n(-c3ccccc3)c3ccccc3cc-2c1=O	Mcl1-Bid inh 64
Oc1[nH]c2ccccc2c1N=Nc1ccccc1	none (no result: Bim-Mcl-1)
COc1ccc(CCNC(=O)c2ccc(=O)[nH]n2)cc1OC	Mcl1-Bid inh 100
CC(C)(CNC(=O)c1ccccc1F)CNC(=O)c1ccccc1F	none (no result: Bim-Mcl-1, Mcl1 Noxa PPI, Mcl1-Bid inh)
O=C(NCC(c1ccco1)N1CCCC1)c1ccc(Cl)c(S(=O)(=O)N2CCc3ccccc32)c1 (stereo unspecified)	none (no result: Bim-Mcl-1, Mcl1 Noxa PPI, Mcl1-Bid inh)
CCOC(=O)c1c(NC(C)=O)sc2c(O)c(Br)cc(Br)c12	Mcl1 Noxa PPI 84
